From PubChem BioAssay
Unmarked numbers belong to inactive results. No rule for the calls is given here.

Biological target: Pantothenate synthetase (Mycobacterium tuberculosis (strain ATCC 25618 / H37Rv)) (UniProt P9WIL5)
Assay: Coupled enzyme confirmation of inhibitors against recombinant Mtb PanC (AID 375);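 also: 0% = full reaction with vehicle and 100% = no enzyme background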
Details: coupled enzyme assay; at 10 µM, hits give high values

Sequence of Pantothenate synthetase (Mycobacterium tuberculosis (strain ATCC 25618 / H37Rv)) (P9WIL5 whole entry, looked up): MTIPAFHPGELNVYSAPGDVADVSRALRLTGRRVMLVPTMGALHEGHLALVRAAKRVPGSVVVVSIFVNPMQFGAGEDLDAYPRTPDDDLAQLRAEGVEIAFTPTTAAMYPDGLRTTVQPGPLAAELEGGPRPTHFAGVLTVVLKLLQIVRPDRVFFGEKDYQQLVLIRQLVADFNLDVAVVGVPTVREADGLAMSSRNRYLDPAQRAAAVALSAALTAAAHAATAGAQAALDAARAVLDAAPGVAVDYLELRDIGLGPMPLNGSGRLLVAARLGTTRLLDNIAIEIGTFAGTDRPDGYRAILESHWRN

O=C(CSc1nc2cc(Cl)ccc2s1)N1CCN(C(=O)c2ccco2)CC1
inhibition: 9%

O=C(CC(CC(=O)c1ccccc1)C(=O)O)c1ccccc1
inhibition: 3%

CCOc1ccc(NC2c3ccccc3C(=O)N2Cc2ccco2)cc1 (stereo unspecified)
inhibition: 1%

Cc1ccc2nc(NC(=O)Cn3cc4c(n3)CCCCC4)sc2c1
inhibition: 0%

CCn1cc(SCC(=O)NCC2CCCO2)c2ccccc21 (stereo unspecified)
inhibition: 0%

CCCCc1ccc(NC(=O)N[C@H](C(=O)O)C(C)C)cc1
inhibition: 1%

O=C(CSc1nnc(Cn2c(=O)sc3ccccc32)n1-c1ccccc1)Nc1nccs1
inhibition: 1%

CCOC(=O)N1CCC(NC(=O)CSCc2nc(-c3cccc(OC)c3)oc2C)CC1
inhibition: 0%

Cn1c(SCC(=O)N2CCN(c3cccc(Cl)c3)CC2)nnc1-c1ccncc1
inhibition: 0%

Cc1ccnc(N2CCN(C(=O)CSc3nc4ccccc4nc3N3CCCCC3)CC2)c1
inhibition: 1%

Cc1cc2c(s1)c1cnn(CC(=O)NCCc3ccccc3)c(=O)c1n2C
inhibition: 0%

COc1ccc(S(=O)(=O)NC(C)C(=O)Nc2cccc(C(C)=O)c2)cc1 (stereo unspecified)
inhibition: 0%

CC(C)N1C(=O)C2C(C(=O)NC3CCCCC3)C3C=CC2(O3)C1C(=O)NC1CCCC1 (stereo unspecified)
inhibition: 0%

Cc1ccc(S(=O)(=O)N(C)Cc2cc3ccccc3[nH]c2=O)cc1
inhibition: 0%

O=C(O)CC1=C(O)C(=O)N(c2ccccc2)C1c1ccccc1 (stereo unspecified)
inhibition: 0%

CCOC(=O)c1cc2ccc(OC)c(OC)c2c(=O)s1
inhibition: 0%
